# The campaign covered roughly 1,300 compounds. About 270 (21%) were called active. The rule behind the calls is not given here. Only a sample is shown. Results with a measured potency or affinity are listed apart.
# Assay: cytotoxicity in parental SK-MEL-5 melanoma cells – cell-based, CellTiter-Glo, cherry-picked, set 3, orthogonal assay for MITF inhibitor project, dose response (AID 493240)
# Conditions: SK-MEL-5 viability, ATP luminescence (CellTiter-Glo), 24 h; series mostly up to 35 µM
row,Compound,outcome
1,CCOC(=O)CSc1nc2cc(OCC)ccc2cc1C#N,inactive
2,Brc1ccc(-c2cn3cccnc3n2)cc1,inactive
3,O=C(NCc1ccco1)c1nc2c(nnn2Cc2ccccc2Cl)c(=O)[nH]1,inactive
4,CC(NC(=O)c1ccc([N+](=O)[O-])o1)C12CC3CC(CC(C3)C1)C2 (stereo not given),inactive
5,C=C1C(=O)O[C@@H]2[C@H]1[C@@H](OC(=O)/C(C)=C/C)C/C(C)=C\C(=O)/C=C(\C)[C@@H]2O,inactive
6,CCN(CCO)c1ccc(N=Nc2cc(C)[nH]n2)cc1,inactive
7,CN(C)c1ccc(/C=C2\SC(=O)N(CCc3nnc(N)s3)C2=O)cc1,inactive
8,COc1ccc(-c2nc(-c3ccccc3OC)no2)cc1OC,inactive
9,Cc1ccc(NC(=O)Cn2ncc(Cl)c(Cl)c2=O)cc1S(=O)(=O)N1CCCCC1,inactive
10,Cc1cc(Br)ccc1NC(=O)CNC(=O)Cn1ncc(Cl)c(Cl)c1=O,inactive
11,O=C(Cn1ncc(Cl)c(Cl)c1=O)N1CCN(Cc2ccccc2)CC1,inactive
12,O=C(Cn1ncc(Cl)c(Cl)c1=O)NCC1CCCCC1,inactive
13,CC(C)(C)C(=O)Cn1ncc(Cl)c(Cl)c1=O,inactive
14,O=C1CN(C(=O)Cn2ncc(Cl)c(Cl)c2=O)c2ccccc2N1,inactive
15,Cc1ccc(CC(=O)Nc2ccc(Cl)cn2)cc1,inactive
16,C1CCC(C(CC2CCCCN2)C2CCCCC2)CC1 (stereo not given),inactive
17,OCc1ccc(N=Nc2ccccc2)cc1,inactive
18,COc1cc(-c2nnc(-c3ccco3)o2)ccc1OCc1ccccc1,inactive
19,Cc1ccc2nc(C)cc(Nc3ccc([N+](=O)[O-])cc3)c2c1,inactive
20,CCOc1cccc(C(=O)NC2=NCCS2)c1,inactive
21,COc1ccc(C)cc1Nc1nc(N)c2cc(OC)c(OC)cc2n1,inactive
22,O=C(O)c1cc(N/N=C/C(Cl)=C/c2ccccc2)ccc1Cl,inactive
23,Cc1ccc(C(=O)Nc2nc3ccc(Cl)cc3s2)o1,inactive
24,Cc1ccc(-c2n[nH]c(=O)c3ccccc23)cc1S(=O)(=O)NCC1CCCO1 (stereo not given),inactive
25,O=C(Nc1ccc2nn(-c3ccccc3)nc2c1)c1ccco1,inactive

row,Compound,outcome
1,CCOc1ccc(-c2nnc(-c3cccs3)o2)cc1OCC,inactive
2,Cn1cc(C(=O)N/N=C/c2c(O)ccc3ccccc23)ccc1=O,inactive
3,C/C(=N/Nc1nc(C)c(C)s1)c1cccc([N+](=O)[O-])c1,inactive
4,O=[N+]([O-])c1cc(Cl)cc(/C=N\Nc2ccccn2)c1O,inactive
5,Cc1ccc2oc(=O)n(CCCOc3ccccc3)c2c1,inactive
6,CCCOc1ccc(-c2c(=O)n(O)c3ccccc3[n+]2[O-])cc1,inactive
7,CCOc1ccc(-c2noc(CCC(=O)O)n2)cc1,inactive
8,COc1cccc(C(=O)N/N=C(/c2ccccc2)c2ccccn2)c1,inactive
9,O=C(Nc1ccc(F)cc1)c1nc(S(=O)(=O)Cc2ccccc2)ncc1Cl,inactive
10,CC(=O)Nc1ccc(NC(=O)c2nc(S(=O)(=O)Cc3ccccc3)ncc2Cl)cc1,inactive
11,CS(=O)(=O)c1ncc(Cl)c(C(=O)Nc2ccc(N3CCOCC3)cc2)n1,inactive
12,O=C(Nc1ccc2ncccc2c1)c1ccccc1Br,inactive
13,COc1ccc(/C=N/N=C2/SCC(=O)N2Cc2ccccc2)cc1,inactive
14,Cc1ccc(C)c(S(=O)(=O)N2CCN(Cc3ccc(O)c4ncccc34)CC2)c1,inactive
15,CC1CCCC(NC(=O)NC(=O)CCl)C1C (stereo not given),inactive
16,Cc1ccc(-c2cn3cc(C)ccc3n2)cc1,inactive
17,O=C(O)c1cccc(NC(=S)N/N=C/c2ccccn2)c1,inactive
18,CC1=NOC(=O)/C1=C\c1ccc(-c2cccc(Cl)c2)o1,inactive
19,CC(C)[C@H](NC(=O)OC(C)(C)C)c1nnc(S(=O)(=O)Cc2c(F)cccc2Cl)o1,inactive
20,C/C(=N\NC(=O)C1COc2ccccc2O1)c1ccccn1 (stereo not given),inactive
21,Cc1cc(C)c2c(N)c(C(=O)Nc3ncc(C)s3)sc2n1,inactive
22,CC(OC(=O)c1ccc([N+](=O)[O-])s1)C(=O)NC1CCCCC1C (stereo not given),inactive
23,Clc1c(-c2ccccc2)nc2ccccn12,inactive
24,Cn1nnnc1Sc1ncnc2scc(-c3ccc[nH]3)c12,inactive
25,C=C1CCC[C@]2(C)C[C@H]3OC(=O)C(CN4CCCCC4CO)[C@H]3CC12 (stereo not given in full),inactive

row,Compound,outcome
1,CCOc1cc(/C=C2/NC(=S)NC2=O)ccc1OCc1ccc([N+](=O)[O-])cc1,inactive
2,COc1cc(/C=N/NS(=O)(=O)c2ccc3ccccc3c2)ccc1OCc1ccc(C(=O)O)cc1,inactive
3,CCOc1cc(/C=N/Nc2cccc(C(=O)O)c2)ccc1OC(=O)c1ccccc1,inactive
4,COc1cc(/C=N/NS(=O)(=O)c2ccc(C)cc2)ccc1OCc1cccc(C(=O)O)c1,inactive
5,O=C(Cn1nnc(-c2ccccc2Cl)n1)N1CCCCC1,inactive
6,CC(C)OC(=O)CSc1nc2cc3c(cc2cc1C#N)OCO3,inactive
7,CCOc1ccc(OCc2ccc(C(=O)N/N=C(\C)c3ccccn3)cc2)cc1,inactive
8,C/C(=N\NC(=O)Cc1ccc(Cl)cc1)c1ccccn1,inactive
9,O=C(Nc1nc2ccccc2s1)Nc1ccc(F)cc1F,inactive
10,O=C(N/N=C/c1ccccc1)c1ccco1,inactive
11,O=C(Nc1ccccc1)O/N=C/c1ccc(F)cc1,inactive
12,CCC(=O)OCCNc1cc(Sc2nc3ccccc3[nH]2)c2nonc2c1[N+](=O)[O-],inactive
13,Cc1cc(C)nc(S/C=C/C(=O)c2ccccc2F)n1,inactive
14,CC(=O)N/C(N)=N/c1nc2cc(C)ccc2o1,inactive
15,COc1ccccc1N1CCN(/N=C/c2ccc([N+](=O)[O-])cc2)CC1,inactive
16,CN(c1ccc(O)cc1)c1nc(O)c(C2=c3ccccc3=NC2=O)s1,inactive
17,CCOC(=O)C1CCCN(C(=O)C2CCN(S(=O)(=O)CC)CC2)C1 (stereo not given),inactive
18,Nc1ccc(-c2nc3ccc(C(=O)O)cc3s2)cc1,inactive
19,Cn1c(COc2ccccc2)nc2ccccc21,inactive
20,COCc1nc(-c2ccc(-c3ccccc3)nc2OC)no1,inactive
21,Brc1cccc(/C=N/Nc2nn[nH]n2)c1,inactive
22,CC(C)=CCc1c(O)ccc2c1OC(c1ccc(O)c(O)c1)CC2=O (stereo not given),inactive
23,O=C(Nc1cc2c(cc1Cl)OCCO2)c1ccco1,inactive
24,COc1ccc(-n2c(C)cc(C(=O)CCl)c2C)cc1,inactive
25,CCOc1ccc(-n2c(C)cc(C(=O)CCl)c2C)cc1,inactive

# Source: PubChem BioAssay AID493240 (Broad Institute, 2011)
